# Results as given in PubChem BioAssay (NCI).
# Compounds without any hit were thinned out: in the full panel of roughly 83,000, 20% have a hit.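 Single-dose data. Exposure time 48 hours. Values below 10 considered active.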 A number with no mark means an inactive call. The source made the active and inactive calls.
# Assays:
# Experiment in all cases: NCI-60 one-dose screen, 48 h (100 = growth as untreated, 0 = no growth, -100 = all killed)
# Settings in all cases: 10 µM unless noted
# [1] = test system: SR leukemia
# [2] = test system: RPMI-8226 leukemia
# [3] = test system: OVCAR-8 ovarian
# [4] = test system: OVCAR-5 ovarian
# [5] = test system: OVCAR-4 ovarian
# [6] = test system: SK-OV-3 ovarian
# [7] = test system: IGROV1 ovarian
# [8] = test system: OVCAR-3 ovarian
# [9] = test system: HS 578T breast
# [10] = test system: NCI/ADR-RES ovarian
# [11] = test system: T-47D breast
# [12] = test system: BT-549 breast
# [13] = test system: MDA-MB-435 melanoma
# [14] = test system: SW-620 colon
# [15] = test system: MCF7 breast
# [16] = test system: HCC-2998 colon
# [17] = test system: KM12 colon
# [18] = test system: HCT-116 colon
SMILES,growth [1],growth [2],growth [3],growth [4],growth [5],growth [6],growth [7],growth [8],growth [9],growth [10],growth [11],growth [12],growth [13],growth [14],growth [15],growth [16],growth [17],growth [18]
COC(=O)C(Cc1ccccc1)n1cc(COc2nc(Cl)nc(Nc3ccc(Cl)cc3)n2)nn1 (centres undefined),66.8%,72.7%,96.1%,116%,104%,106%,99%,87.2%,81.6%,101%,78.9%,99.6%,105%,99.8%,78.1%,101%,96.5%,–
C[C@H]1OC(=O)/C=C/[C@@H](O)[C@@H](O)CCCCCCCC[C@@H]1O,118%,101%,89.6%,95.6%,101%,94.9%,103%,109%,101%,98.1%,59.9%,105%,106%,102%,–,102%,–,88.4%
Cc1cc(N(CCNc2ccnc3cc(Cl)ccc23)Cc2ccco2)nc(Cl)n1,-14.5% (active),-29.5% (active),-26.6% (active),-37.5% (active),-59.7% (active),-36.3% (active),-72.1% (active),-89.5% (active),6.7% (active),-4.64% (active),-69.1% (active),-78% (active),30.1%,–,-29.7% (active),62.2%,26.5%,-96.8% (active)
Cn1cc(-c2csc(-c3cn(CCNC(=O)OC(C)(C)C)c4ccccc34)n2)c2cccnc21,75.6%,42.1%,45%,115%,49.2%,94.9%,64.7%,86.3%,82.1%,56%,-1.03% (active),67.2%,74.5%,–,39.4%,95.8%,59.2%,81.1%
COc1cc2nc(Cl)nc(Nc3cccc(C(=O)/C=C/c4ccc(Br)cc4)c3)c2cc1OC,14.7%,-2.21% (active),84.7%,102%,93%,96.7%,86.8%,88.6%,98.4%,92.2%,72.4%,79.7%,89.6%,15.1%,–,104%,78.1%,15.8%
Brc1ccc(Cn2nnnc2-c2ccn(-c3ccccc3)n2)cc1,56.4%,59.2%,110%,32%,72.7%,82.1%,77.8%,86.8%,77.7%,27.5%,57.7%,76.8%,85%,–,77.7%,80.1%,80.6%,49.4%
CCCCn1c(-c2ccc(O)cc2)cn2c3c(=O)[nH]c(=O)n(C)c3nc12,31.1%,84.7%,91.7%,111%,82.2%,77.9%,72.9%,89.8%,82.6%,90.1%,64.6%,76.5%,-13.1% (active),36.6%,41.7%,72.3%,59.9%,–
C/C(=N\Nc1ccc2ccccc2n1)c1ccccn1,6.18% (active),1.84% (active),6.43% (active),24%,21.2%,24.7%,-2.71% (active),8.54% (active),49%,1.66% (active),19.8%,20.3%,3.21% (active),10.3%,–,18.1%,6.76% (active),-12% (active)
COc1cc(/C=C/c2cc(/C=C/c3ccc(O)c(OC)c3)n(-c3ccc(Cl)cc3)c(=O)n2)ccc1O,36.4%,64.5%,107%,103%,78.3%,89.7%,8.57% (active),83.8%,87.4%,96.5%,86%,66.9%,74.9%,–,47.6%,104%,77%,50.6%
O=C(N/N=C/c1ccccc1SSc1ccccc1/C=N/NC(=O)c1ccccc1)c1ccccc1,18.9%,31.1%,24.9%,85.2%,38.5%,43%,30.6%,31.1%,75.4%,9.77% (active),43.6%,30.1%,46.1%,–,10.1%,55.6%,36.4%,24.6%
CCN1CCN(C(=O)[C@@]2(C)CC[C@]3(C)CC[C@]4(C)C(=CC(=O)[C@@H]5[C@@]6(C)CC[C@H](OC7C[C@@H](O)[C@@H](O)C(C)O7)C(C)(C)[C@@H]6CC[C@]54C)[C@@H]3C2)CC1 (some centres undefined),-4.66% (active),-25.7% (active),12.3%,9.86% (active),0.113% (active),113%,26.5%,105%,87.5%,47%,82.6%,87.1%,20.4%,36.7%,–,37.7%,30.8%,1.7% (active)
Cc1nn(-c2ccc(Cl)cc2)c(=O)n1CCn1cnc2ccccc21,104%,104%,112%,99.9%,118%,113%,102%,111%,100%,103%,90.8%,97.5%,100%,–,95.5%,104%,121%,97.5%
Cc1cc(N(CCCNc2ccnc3cc(Cl)ccc23)Cc2ccco2)nc(N2CCOCC2)n1,8.63% (active),35.1%,80.4%,79%,65.7%,78.6%,45.2%,72.4%,77.5%,67.4%,88.5%,58.4%,62.9%,–,63.4%,87.4%,79.3%,43.8%
Cc1ccc(C)c2c1CCC2C(C)C (centres undefined),89.3%,96.7%,100%,98.3%,100%,92.9%,103%,104%,100%,105%,91.2%,100%,108%,106%,–,101%,101%,96%
O=C(NC(Cc1cn(Cc2ccccc2)cn1)C(=O)O)OCC1c2ccccc2-c2ccccc21 (centres undefined),85.1%,114%,103%,105%,106%,109%,105%,105%,98%,104%,112%,97.2%,113%,–,104%,113%,101%,90.8%
COC(c1ccccc1)(c1ccccc1)c1ccccc1,114%,171%,98.8%,113%,99.3%,107%,123%,108%,103%,108%,87.1%,95.7%,108%,–,–,142%,82.2%,104%
Nc1c2c(nc3ccc(Cl)cc13)CC(c1ccc(O)cc1)CC2=O (centres undefined),31.8%,34.9%,75.5%,91.9%,81.3%,68.7%,49.3%,25.3%,46.1%,25.1%,54.8%,53.3%,-38.5% (active),–,25.1%,77.9%,26.7%,26.2%
COC(=O)[C@]12CC[C@@H](C(=O)/C=C/c3cccnc3)[C@@H]1[C@H]1CC[C@@H]3[C@@]4(C)C/C(=C/c5cccnc5)C(=O)C(C)(C)[C@@H]4CC[C@@]3(C)[C@]1(C)CC2,-14.1% (active),-28.7% (active),-34.3% (active),-62.7% (active),-39.2% (active),-23.1% (active),-87.9% (active),-93.2% (active),-49.1% (active),-39.4% (active),-43.6% (active),-92.1% (active),-69.7% (active),-67.3% (active),–,-55.5% (active),-75% (active),-87.4% (active)
